From PubChem BioAssay (Tox21)
Records with an inconclusive call do not appear. Unmarked numbers belong to inactive results. Active and inactive are the calls of the source. Calls follow the shape of the dose curve; as a rule, active = well fitted cell-killing curve with a large enough effect in the repeat runs; inconclusive = weak or mixed curves, or effect the other way; inactive = flat fitted curve, though single readings scatter.

Test: qHTS RealTime-Glo MT Cell Viability Assay in HepG2 cells - 0 hour (AID 1224889); also: nearly all actives have a fitted effect of over 50% in size
Conditions: RealTime-Glo luminescence; series mostly up to 76.8 µM; activity change, negative = cytotoxicity: at the top concentration
How it was run: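 Cells + NanoLuc/prosubstrate dispensed (600 cells/well) → 5 h at 37 C/5% CO2 → compounds in DMSO transferred → 40 h incubation at 37 C, luminescence read at 0, 8, 16, 24, 32, 40 h.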
% is scaled to controls: 0 for no effect and ±100 for the full control effect.

Row | SMILES | outcome | activity change, negative = cytotoxicity
1 | c1ccc(OP(Oc2ccccc2)Oc2ccccc2)cc1 | inactive | –
2 | COC(=O)c1ccccc1N | inactive | –
3 | CCOP(=S)(OCC)Oc1cnc2ccccc2n1 | – | 1.19%
4 | CCCN(CCC)N=O | inactive | –
5 | CN(N=O)c1ccccc1 | inactive | –
6 | CC(C)OC(=O)Nc1cccc(Cl)c1 | inactive | –
7 | CCCCOC(=O)c1ccccc1C(=O)OCCCC | inactive | –
8 | CCCCN(CCCC)SN(C)C(=O)Oc1cccc2c1OC(C)(C)C2 | inactive | –
9 | CC(NC(C)(C)C)C(=O)c1cccc(Cl)c1 (centres undefined) | inactive | –
10 | CC(C)(C)C(O)(CCc1ccc(Cl)cc1)Cn1cncn1 (centres undefined) | inactive | –
11 | CC(C)C#N | inactive | –
12 | Cc1cc(Cl)ccc1O | inactive | –
13 | O=S(=O)(c1ccc(O)cc1)c1ccc(O)cc1 | inactive | –
14 | Cc1ccc([N+](=O)[O-])cc1C | inactive | –
15 | C1CN2CCN1CC2 | inactive | –
16 | CC(C)(Cl)Cl | inactive | –
17 | CC(C)(C)OOC(=O)c1ccccc1 | inactive | –
18 | CCc1cccc(C)c1N(C(=O)CCl)C(C)COC (centres undefined) | inactive | –
19 | c1ccc2c(c1)Oc1ccccc1O2 | inactive | –
20 | O=[N+]([O-])c1ccc(Oc2ccc(Cl)cc2Cl)cc1 | inactive | –
21 | CCC[N+](=O)[O-] | inactive | –
22 | Nc1c(Cl)c(Cl)nc(C(=O)O)c1Cl | inactive | –
23 | CC(=O)C=C(C)C | inactive | –
24 | C#CC(C)(C)NC(=O)c1cc(Cl)cc(Cl)c1 | inactive | –
25 | CN(C)CCO | inactive | –
26 | OC(O)C(Cl)(Cl)Cl | inactive | –
27 | CC1C=[C-]C=C1.[C-]#[O+].[C-]#[O+].[C-]#[O+].[Mn] | inactive | –
28 | CCN(CC)c1ccccc1 | inactive | –
29 | CCC(C)(CC)c1cc(NC(=O)c2c(OC)cccc2OC)on1 | inactive | –
